# Experimental data: PubChem BioAssay (EPA / NIEHS)
# Results filed as inconclusive are left out. The source made the active and inactive calls. Rule for the calls, unless noted: active = hit-call score of the fitted dose curve at least 0.9, where 1 is the maximum; inconclusive = response in the unintended direction; inactive = score below 0.9.
# Assays:
# [1] = target: Estrogen receptor (Homo sapiens) (UniProt P03372); test: CCTE_Deisenroth_AIME_384WELL_LUC_Active: CCTE's 384-well Estrogen Receptor Transactivation Assay with AIME metabolic competence (ERTA luciferase; metabolism positive), Deisenroth Lab (AID 2284030)
# In short: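 Estrogenic luciferase signal in VM7Luc4E2 cells is measured at 24 hour, after chemicals have been preconditioned 2 hours with PB/BNF-induced rat hepatic S9 in alginate. Gain of signal is fitted relative to 17beta-estradiol, across 0.002 - 200 uM.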
# [2] = CCTE_Deisenroth_AIME_384WELL_CTox_Active: Cytotoxicity Assessment (CTOX) in CCTE's 384-well Estrogen Receptor Transactivation Assay with AIME metabolic competence (metabolism positive), Deisenroth Lab (AID 2284037);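 note: chemicals first conditioned 2 h by alginate-bound induced rat liver S9 before cells; activity means signal loss indicating cell death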
# In short: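 VM7Luc4E2 breast cells received medium pre-incubated 2 h with chemical over alginate microspheres holding induced male Sprague Dawley rat liver S9; viability read 24 h later by protease-substrate fluorescence. Loss of signal, bidirectional fit, 0.002–200 uM.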
# [3] = target: Estrogen receptor (Homo sapiens) (UniProt P03372); test: CCTE_Deisenroth_AIME_384WELL_LUC_Inactive: CCTE's 384-well Estrogen Receptor Transactivation Assay without AIME metabolic competence (ERTA luciferase; metabolism negative), Deisenroth Lab (AID 2284038);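 note: hits raise estrogen receptor luciferase signal so potencies reflect agonists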
# In short: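 VM7Luc4E2 ER transactivation, luciferase bioluminescence after 24 h, using medium pre-incubated 2 h with S9-free alginate microspheres. Concentrations 0.002–200 uM; gain of signal fitted relative to 17beta-estradiol.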
# [4] = CCTE_Deisenroth_AIME_384WELL_CTox_Inactive: Cytotoxicity Assessment (CTOX) in CCTE's 384-well Estrogen Receptor Transactivation Assay without AIME metabolic competence (metabolism negative), Deisenroth Lab (AID 2284039);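 note: cell viability via live-cell protease substrate cleaved to fluorescent probe; cells exposed 24 h to medium preincubated 2 h with alginate-water beads without S9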
# In short: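 Metabolism-negative arm: chemicals (10-point, 0.002 - 200 uM) preincubated 2 h with alginate-water lids, medium moved onto VM7Luc4E2 cells for 24 h. Fluorescent live-cell protease readout; bidirectional curve fit.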
# [5] = target: Estrogen receptor (Homo sapiens) (UniProt P03372); test: CCTE_Deisenroth_AIME_384WELL_LUC_Shift: CCTE's 384-well Estrogen Receptor Transactivation Assay with AIME metabolic competence data shift (ERTA luciferase; difference in metabolism positive and negative), Deisenroth Lab (AID 2284041; active = hit-call score of the fitted dose curve at least 0.9, where 1 is the maximum; inactive = score below 0.9;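 note: shift is response with S9 minus without S9 so positive means metabolism raised ER signal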)
# In short: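 Here, parent compounds undergo 2 h phase I metabolism by PB/BNF-induced rat S9 before 24 h transactivation in VM7Luc4E2 cells; the curve models S9-positive minus S9-negative response over a 10-point series.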
# [6] = CCTE_Shafer_MEA_dev_firing_rate_mean: CCTE's Neural Network Formation Assay for Mean Firing Rate, Shafer Lab (AID 2284031; active = hit-call score of the fitted dose curve at least 0.9, where 1 is the maximum; inactive = score below 0.9)
# In short: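 Steps: seed rat cortical cells (1.5 x 10^5/well) with laminin on PEI-coated MEA; dose day 0; record DIV 5/7/9/12, full media and compound exchange after DIV 5 and 9 recordings; compute well-mean firing rate AUC.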
# [7] = CCTE_Shafer_MEA_dev_per_burst_spike_percent: CCTE's Neural Network Formation Assay for Percent of Spikes in a Burst, Shafer Lab (AID 2284032; active = hit-call score of the fitted dose curve at least 0.9, where 1 is the maximum; inactive = score below 0.9)
# In short: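 Value is trapezoidal AUC over recordings on days 5, 7, 9 and 12 of the well-mean fraction of spikes falling in single-electrode bursts; rat cortical cultures exposed continuously from plating, treatment renewed DIV 5 and 9, fitted downward against DMSO.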
# [8] = CCTE_Shafer_MEA_dev_burst_rate: CCTE's Neural Network Formation Assay for Burst Rate, Shafer Lab (AID 2284042; active = hit-call score of the fitted dose curve at least 0.9, where 1 is the maximum; inactive = score below 0.9)
# In short: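 Cells plated, treated day 0; recorded DIV 5, 7, 9, 12; fed and re-treated DIV 5, 9. Endpoint: bursts per recording time, active-electrode well mean, trapezoidal AUC, fitted in decreasing direction against DMSO baseline.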
# [9] = CCTE_Shafer_MEA_dev_bursting_electrodes_number: CCTE's Neural Network Formation Assay for Number of Bursting Electrodes, Shafer Lab (AID 2284043)
# In short: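 Counted: electrodes with burst rate ≥1 per 2 min in each well. Cells: primary rat cortex, 1.5 x 10^5/well, on 16-electrode MEA wells. Exposure: DIV 0–12, compound renewed DIV 5 and 9. Recording days 5, 7, 9, 12; AUC vs DMSO baseline.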
# [10] = CCTE_Shafer_MEA_dev_per_burst_interspike_interval: CCTE's Neural Network Formation Assay for Burst Interspike Interval, Shafer Lab (AID 2284044; active = hit-call score of the fitted dose curve at least 0.9, where 1 is the maximum; inactive = score below 0.9)
# In short: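 Spontaneous activity of maturing rat cortical networks is recorded on DIV 5, 7, 9 and 12 under chronic compound exposure beginning at plating. Endpoint: burst interspike interval well-mean, collapsed into trapezoidal AUC and fitted in the negative direction relative to DMSO.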
# [11] = CCTE_Shafer_MEA_dev_burst_duration_mean: CCTE's Neural Network Formation Assay for Mean Burst Duration, Shafer Lab (AID 2284045; active = hit-call score of the fitted dose curve at least 0.9, where 1 is the maximum; inactive = score below 0.9)
# In short: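 Network-formation assay in primary rat cortical neurons; treatment spans twelve days of development. Mean burst duration per well is integrated by trapezoidal AUC and fitted in the loss-of-signal direction against DMSO baseline.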
# [12] = CCTE_Shafer_MEA_dev_interburst_interval_mean: CCTE's Neural Network Formation Assay for Mean Interburst Interval, Shafer Lab (AID 2284046; active = hit-call score of the fitted dose curve at least 0.9, where 1 is the maximum; inactive = score below 0.9;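 note: well-mean interburst interval of bursting electrodes as AUC over four recording days; curve fitted for decrease in interburst interval relative to DMSO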)
# In short: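 Developing rat cortical networks on 48-well MEAs receive compound from the day of plating. Burst intervals from each active electrode are averaged per well, and AUC over the recording days is fitted in the negative direction against DMSO.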
# [13] = CCTE_Shafer_MEA_dev_inter_network_spike_interval_mean: CCTE's Neural Network Formation Assay for Mean Inter-network Spike Interval, Shafer Lab (AID 2284047; active = hit-call score of the fitted dose curve at least 0.9, where 1 is the maximum; inactive = score below 0.9)
# In short: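 Rat cortical cultures, 1.5 x 10^5 cells/well on 48-well MEA plates; continuous exposure days 0–12, medium and compound refreshed DIV 5, 9. Mean time between consecutive network-spike peaks; AUC across DIV 5/7/9/12; DMSO baseline, negative fitting direction.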
# [14] = CCTE_Shafer_MEA_dev_network_spike_number: CCTE's Neural Network Formation Assay for Number of Network Spikes, Shafer Lab (AID 2284048; active = hit-call score of the fitted dose curve at least 0.9, where 1 is the maximum; inactive = score below 0.9;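 note: synchronized bursts across electrodes counted on days 5 7 9 12 and integrated as AUC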)
# In short: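 Extracellular recordings from 16-electrode wells track network formation in rat cortical cultures under continuous treatment from plating. The endpoint is network spike number, expressed as AUC across DIV 5–12 relative to DMSO vehicle.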
# [15] = CCTE_Shafer_MEA_dev_network_spike_peak: CCTE's Neural Network Formation Assay for Mean Number of Electrodes in Network Spike, Shafer Lab (AID 2284049; active = hit-call score of the fitted dose curve at least 0.9, where 1 is the maximum; inactive = score below 0.9)
# In short: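 Continuous 12-day exposure of rat cortical cultures, starting at plating, on MEA plates. Endpoint: electrodes participating in network-spike peaks, AUC across DIV 5–12, DMSO as negative control.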
# [16] = CCTE_Shafer_MEA_dev_spike_duration_mean: CCTE's Neural Network Formation Assay for Mean Spike Duration, Shafer Lab (AID 2284051; active = hit-call score of the fitted dose curve at least 0.9, where 1 is the maximum; inactive = score below 0.9;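 note: mean network spike duration pooled as area under curve over DIV 5 to 12 recordings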)
# In short: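 Readout is the average length of network spikes, clustered firing across electrodes, summed over DIV 5, 7, 9 and 12 as area under the curve. Neurons from rat cortex developed networks on MEA plates under continuous 12-day exposure.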
# [17] = CCTE_Shafer_MEA_dev_network_spike_duration_std: CCTE's Neural Network Formation Assay for Standard Deviation of Network Spike Duration, Shafer Lab (AID 2284052; active = hit-call score of the fitted dose curve at least 0.9, where 1 is the maximum; inactive = score below 0.9;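 note: area under curve of spike duration SD across recording days 5 to 12; hits are decreases in network spike duration SD versus DMSO vehicle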)
# In short: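 Read-out is the trapezoidal area-under-the-curve across recordings made on days 5, 7, 9 and 12, fitted in the negative direction against DMSO baseline. Neurons were primary rat cortical cells treated from day 0, with treatment renewed at each feed.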
# DIO2 (gene 1734) = test: CCTE_GLTED_hDIO2: CCTE's human Deiodinase 2 (DIO2) Inhibition Assay, Great Lakes Toxicology and Ecology Division (GLTED) Lab (AID 2284050)
# In short: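 Inhibition is judged by reduced iodide release: uninhibited human DIO2 frees iodide from substrate over 3 h, measured afterward by Sandell-Kolthoff colorimetry. Iodinated chemicals or nitrite, iron and thiocyanate may interfere.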
# Sequence of Estrogen receptor (Homo sapiens) (P03372 whole entry, looked up): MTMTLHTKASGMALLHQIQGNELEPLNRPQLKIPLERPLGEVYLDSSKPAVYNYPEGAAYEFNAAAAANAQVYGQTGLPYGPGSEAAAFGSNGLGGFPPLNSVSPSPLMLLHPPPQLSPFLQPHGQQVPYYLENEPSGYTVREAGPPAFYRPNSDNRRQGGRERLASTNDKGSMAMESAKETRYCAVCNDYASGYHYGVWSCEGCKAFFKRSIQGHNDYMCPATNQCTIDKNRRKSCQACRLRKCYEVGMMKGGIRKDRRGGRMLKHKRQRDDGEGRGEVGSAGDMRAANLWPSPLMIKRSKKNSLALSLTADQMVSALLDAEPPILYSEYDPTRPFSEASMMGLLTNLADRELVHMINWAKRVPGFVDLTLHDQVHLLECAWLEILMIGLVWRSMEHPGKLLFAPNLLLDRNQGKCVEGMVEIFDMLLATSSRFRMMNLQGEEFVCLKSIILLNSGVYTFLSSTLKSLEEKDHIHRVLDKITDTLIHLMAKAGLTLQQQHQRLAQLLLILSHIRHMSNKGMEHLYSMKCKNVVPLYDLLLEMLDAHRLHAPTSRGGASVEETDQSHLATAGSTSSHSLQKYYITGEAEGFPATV
compound,measurement,setting,value
CCCCCCCCO,outcome,[1],inactive
same,outcome,[2],inactive
same,outcome,[3],inactive
same,outcome,[4],inactive
same,outcome,[5],inactive
Nc1nc2ncc(CNc3ccc(C(=O)N[C@@H](CCC(=O)O)C(=O)O)cc3)nc2c(=O)[nH]1,outcome,[6],inactive
same,outcome,[7],inactive
same,outcome,[8],inactive
same,outcome,[9],inactive
same,outcome,[10],inactive
same,outcome,[11],inactive
same,outcome,[12],inactive
same,outcome,[13],inactive
same,outcome,[14],inactive
same,outcome,[15],inactive
same,outcome,[16],inactive
same,outcome,[17],inactive
CC(C)CCO,outcome,[1],inactive
same,outcome,[3],inactive
same,outcome,[4],inactive
same,outcome,[5],inactive
NC(=O)NO,outcome,[6],inactive
same,outcome,[7],inactive
same,outcome,[8],inactive
same,outcome,[9],inactive
same,outcome,[10],inactive
same,outcome,[11],inactive
same,outcome,[12],inactive
same,outcome,[13],inactive
same,outcome,[14],inactive
same,outcome,[15],inactive
same,outcome,[16],inactive
same,outcome,[17],inactive
Nc1cccc(N)c1,outcome,[4],inactive
O=C(O)c1cc(N=Nc2ccc(S(=O)(=O)Nc3ccccn3)cc2)ccc1O,AC50,[2],100 µM (active)
same,AC50,[4],49.7 µM (active)
Clc1nc(Cl)c(Cl)c(Cl)c1Cl,AC50,DIO2 (gene 1734),14.8 µM (active)
CCOC(=O)c1ccc(C2CCC(NC[C@H](O)COc3ccc(O)c(NS(C)(=O)=O)c3)CC2)cc1 (some centres undefined),AC50,[2],100 µM (active)
same,AC50,[4],128 µM (active)
same,AC50,DIO2 (gene 1734),105 µM (active)
CC(C)c1cccc(C(C)C)c1N1C(=O)c2ccc(O)cc2C1=O,outcome,[2],inactive
same,outcome,[4],inactive
CC(C)=CCC/C(C)=C\CO,outcome,[2],inactive
same,outcome,[4],inactive
CCCN(C1CCN(C(=O)C2CCNCC2)CC1)[C@@H]1CCc2ccc(OC)cc2C1,outcome,[2],inactive
O=C(OC[C@H]1O[C@@H](OC(=O)c2cc(O)c(O)c(OC(=O)c3cc(O)c(O)c(O)c3)c2)[C@H](OC(=O)c2cc(O)c(O)c(OC(=O)c3cc(O)c(O)c(O)c3)c2)[C@@H](OC(=O)c2cc(O)c(O)c(OC(=O)c3cc(O)c(O)c(O)c3)c2)[C@@H]1OC(=O)c1cc(O)c(O)c(OC(=O)c2cc(O)c(O)c(O)c2)c1)c1cc(O)c(O)c(OC(=O)c2cc(O)c(O)c(O)c2)c1,AC50,DIO2 (gene 1734),22.4 µM (active)
CC1=CC(=O)CC(C)(C)C1,outcome,[2],inactive
same,outcome,[4],inactive
CC(=O)OCCC(C)C,outcome,[2],inactive
same,outcome,[4],inactive
On1ccccc1=S,outcome,[2],inactive
same,outcome,[4],inactive
CCN(C(=O)c1cc(C)cc(OC[C@H](C)Nc2ccncc2)c1)C(C)C,outcome,[2],inactive
same,outcome,[4],inactive
COCCOCCOCCOC,outcome,[2],inactive
same,outcome,[4],inactive
CCCCCCc1ccc(O)cc1O,AC50,[2],104 µM (active)
same,AC50,[4],162 µM (active)
CCOc1cccc(-n2cc(C(=O)N3CCN(c4cc(C(=O)O)c5ccccc5c4)CC3)nc2-c2ccc(C)cc2)c1,AC50,DIO2 (gene 1734),100 µM (active)
CCOCCOCCOCCO,outcome,[2],inactive
same,outcome,[4],inactive
Cc1ccc(O)cc1,outcome,[2],inactive
CC(C)CCCCCCCOC(=O)CCCCC(=O)OCCCCCCCC(C)C,outcome,[2],inactive
Cc1c(-c2cccnc2)c2ccccc2n1CCCCC(=O)O,outcome,[2],inactive
Oc1ccc2c(c1)-c1ccccc1C2,outcome,[2],inactive
same,AC50,[4],156 µM (active)
COCCOc1cc2cc(C(=O)NC3CCN(C(C)C)CC3)n(CC(=O)Nc3ccc(Cl)cn3)c2cn1,outcome,[2],inactive
same,outcome,[4],inactive
CC(C)=CCCC(C)=CC=O,AC50,DIO2 (gene 1734),100 µM (active)
